{"source": "PubChem BioAssay (NCI)", "note": "About 83,000 compounds went through this panel and 20% of them were active in at least one assay; those are over-represented in the sample as a whole.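 Plates (96-well) were seeded with cells, treated with compound at one concentration, and incubated for 48 hours before percent growth was determined.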 Unmarked numbers belong to inactive results. The source made the active and inactive calls. Rule for the calls: active = growth percent below 10; inactive = the rest."}
{"tested_on": "MDA-MB-468 breast", "assay": "NCI-60 one-dose screen, 48 h (100 = growth as untreated, 0 = no growth, -100 = all killed)", "settings": "10 µM unless noted"}
{"smiles": "CCN1CCN(Cc2ccc(NC(=O)c3nc4ccc5[nH]ncc5c4c4c3CCCC4)cc2C(F)(F)F)CC1", "growth": "-51.9% (active)"}
{"smiles": "Nc1cc(C(=O)O)cc(-n2c(O)c(C=C3N=c4ccccc4=N3)sc2=S)c1", "growth": "105%"}
{"smiles": "O=S(=O)(NCCCNc1cc(-c2cn(-c3ccccc3)nc2-c2cccc(O)c2)ccn1)c1ccc(Cl)cc1", "growth": "-15.9% (active)"}
{"smiles": "CN(C)CCNC(=O)c1ccc(-c2nc3ccc4[nH]ncc4c3c3c2CCC3)cc1", "growth": "-55.3% (active)"}
{"smiles": "COc1cc(C2=NN(C(C)=O)C(c3cc(OC)c(OC)c(OC)c3)C2)ccc1O", "note": "(configuration not stated)", "growth": "15.9%"}
{"smiles": "CNC(=O)c1cn2c3c(c(N4CCN(C)CC4)c(F)cc3c1=O)OC[C@@H]2C", "growth": "97.7%"}
{"smiles": "COC(=O)C[C@@H]1CC=CC(=O)/C1=C(O)/C=C/c1ccccc1", "growth": "-85.5% (active)"}
{"smiles": "COC(=O)/C=C1\\SC(=Nc2ccc(C(F)(F)F)cc2)N(CCc2c[nH]c3ccccc23)C1=O", "growth": "-66.3% (active)"}
{"smiles": "Nc1cc(F)ccc1NC(=O)c1ccc(NC(=O)C/C=C/c2cccnc2)cn1", "growth": "-27.4% (active)"}
{"smiles": "CC/C(C)=C(\\C)C(=O)O", "growth": "106%"}
{"smiles": "O=C(Nc1ncc(Cc2ccc(Cl)cc2)s1)C1=NCCCCN1", "growth": "102%"}
{"smiles": "O=C(O)c1ccc(-n2cc(/C=N/Nc3ccc(F)cc3)c(-c3cc4ccccc4oc3=O)n2)cc1", "growth": "119%"}
{"smiles": "O=C(Nc1cnc(C(F)(F)F)cn1)c1cc(Cl)ccc1O", "growth": "-0.82% (active)"}
{"smiles": "COc1ccc(-c2ccc(NC(=O)Nc3ccc(Cl)c(C(F)(F)F)c3)c(C)n2)cc1", "growth": "38.5%"}
{"smiles": "CC(=C(c1ccc(OCCCN(C)C)cc1)c1ccc(OCCCN(C)C)cc1)c1ccc(Cl)cc1", "growth": "80%"}
{"smiles": "O=C(Nc1ccc(OS(=O)(=O)c2ccc(F)cc2)cc1)C12CC3CC(CC(C3)C1)C2", "growth": "39.4%"}
{"smiles": "c1ccc2c(c1)ncn2-c1nc2ccccc2n2c1nc1ccccc12", "growth": "-40.5% (active)"}
{"smiles": "O=C(Cc1ccccc1)c1ccc(O)c(Cl)c1", "growth": "-1.16% (active)"}
{"smiles": "Nc1nc(Cl)c2c(C(F)(F)F)cn(CC3CCNCC3)c2n1", "growth": "26.8%"}
{"smiles": "OC1CCCN(Cc2ccccc2)C1", "note": "(configuration not stated)", "growth": "103%"}
{"smiles": "CCCCNCC(O)c1cc(-c2ccc(C(F)(F)F)cc2)nc(-c2ccc(C(F)(F)F)cc2)c1", "note": "(configuration not stated)", "growth": "-87.9% (active)"}
{"smiles": "COc1ccc(-c2nc(SC(C)C)nc(NNC(N)=S)c2C#N)cc1", "growth": "21.2%"}
{"smiles": "C=CCOC(=O)C1=C(C)N(CC)C(=O)NC1c1c(Cl)n(C)c2ccccc12", "note": "(configuration not stated)", "growth": "107%"}
{"smiles": "O=C1c2cccnc2C(=O)c2c1c(C(=O)OCCN1CCOCC1)c1ccccn21", "growth": "-2.61% (active)"}
{"smiles": "C#CCNC(=O)[C@]1(C)CCC[C@@]2(C)[C@H]1CC=C1C=C(C(C)C)CC[C@@H]12", "growth": "101%"}
{"smiles": "N#Cc1c(NCc2ccccc2I)sc2c1CCCCC2", "growth": "97.1%"}
{"smiles": "Nc1c(C(=O)Nc2cccc3cnccc23)sc2nc3c(cc12)C(=O)CCC3", "growth": "47.9%"}
